Data reported in PubChem BioAssay (Tox21).
Inconclusive results are not listed. Values without a mark were called inactive. The source made the active and inactive calls. Calls follow the shape of the dose curve; as a rule, active = well fitted cell-killing curve with a large enough effect in the repeat runs; inconclusive = weak or mixed curves, or effect the other way; inactive = flat fitted curve, though single readings scatter.

Test: cAMP Responsive Elements (CRE) small molecule antagonists, cell-based qHTS assay: qHTS cell viability counter screen (AID 2060913); also: nearly all actives have a fitted effect of over 40% in size
Settings: CRE-bla HEK293T viability, CellTiter-Glo luminescence, 5 h; series mostly up to 92.4 µM; viability change, negative = cytotoxic: at the top concentration
Outline: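 HEK293T CRE-bla, 2,000 cells/well, 18 h preincubation; cpd in DMSO + NKH477 0.25 uM final, 3 h 37 C/5% CO2; LiveBLAzer 2 h RT, then CellTiter-Glo 30 min RT, luminescence.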
% is scaled to controls: 0 for no effect and ±100 for the full control effect; potency is read from the fitted curve at half-maximal effect.

Row | Compound | viability change, negative = cytotoxic | Potency
1 | CCCCCc1cccc(=O)o1 | 5% | –
2 | CC(C)CCOC(=O)/C=C/c1ccccc1 | 1.06% | –
3 | CC1=NN(c2ccccc2)C(=O)C1 | – | inactive
4 | CCCC(=O)OC | 6.89% | –
5 | CCCCC/C=C\C/C=C\CCCCCCCC(=O)OC | – | inactive
6 | O=S(=O)(O)SSS(=O)(=O)O | 11.9% | –
7 | CC(C)=CCO | – | inactive
8 | CCCCCCCCCCCCCCN(C)C | 8.85% [at 18.9 µM] | –
9 | COC(=O)c1cc(C(=O)OC)cc(S(=O)(=O)O)c1 | 7.5% | –
10 | CCC(C(=O)NC(N)=O)c1ccccc1 (stereo not given) | 1.65% | –
11 | C[n+]1cc2c3c(ccc2c2ccc4cc5c(cc4c21)OCO5)OCO3 | – | 3.66 µM (active)
12 | CC(C)O.CC(C)O.CCOC(=O)/C=C(\C)O.CCOC(=O)/C=C(\C)O.[Ti] | 7.89% | –
13 | CCCCCCCC/C=C\CCCCCCCC(=O)OC(CO)CO | 16.7% | –
14 | Cc1ccc(O)cn1 | 3.11% | –
15 | C#C[C@]1(O)CC[C@H]2[C@@H]3CCC4=CC(=O)CC[C@@H]4[C@H]3CC[C@@]21CC | – | inactive
16 | Cc1cccc2c1cc1ccc3cccc4ccc2c1c34 | -0.428% | –
17 | NC=O | – | inactive
18 | COc1ccc(-c2coc3cc(O)cc(O)c3c2=O)cc1 | – | inactive
19 | Cc1cc(O)c(C(C)(C)C)cc1Sc1cc(C(C)(C)C)c(O)cc1C | – | 21.6 µM (active)
20 | C[C@H]1[C@H](NC(=O)/C(=N/OC(C)(C)C(=O)O)c2csc(N)n2)C(=O)N1S(=O)(=O)O (stereo in doubt) | -1.06% [at 42.5 µM] | –

Test: cAMP Responsive Elements (CRE) small molecule agonists, cell-based qHTS assay: qHTS cell viability counter screen (AID 2060914);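 also: viability read after 3 h of compound exposure; nearly all actives have a fitted effect of over 50% in size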
Settings: CRE-bla HEK293T viability, CellTiter-Glo luminescence, 5 h; series mostly up to 92.4 µM; activity change, negative = cytotoxicity: at the top concentration
Outline: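 Cytotoxicity counter screen multiplexed with the CRE-bla reporter assay in HEK 293T cells: 3 h compound exposure at 37 °C, followed by CellTiter-Glo luminescence measured in the same wells.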

Row | Compound | activity change, negative = cytotoxicity | Potency
21 | CC(C)C(=O)OCc1ccccc1 | -5.8% | –
22 | Cc1c(C(=O)NCCO)[n+](=O)c2ccccc2n1[O-] | 5.47% [at 42.5 µM] | –
23 | CC[C@H](C)[C@H](N)C(=O)O | 11% [at 42.5 µM] | –
24 | CCCCCCOC(=O)c1ccccc1O | 3.96% | –
25 | O=C(OC[C@H]1O[C@@H](OC(=O)c2cc(O)c(O)c(OC(=O)c3cc(O)c(O)c(O)c3)c2)[C@H](OC(=O)c2cc(O)c(O)c(OC(=O)c3cc(O)c(O)c(O)c3)c2)[C@@H](OC(=O)c2cc(O)c(O)c(OC(=O)c3cc(O)c(O)c(O)c3)c2)[C@@H]1OC(=O)c1cc(O)c(O)c(OC(=O)c2cc(O)c(O)c(O)c2)c1)c1cc(O)c(O)c(OC(=O)c2cc(O)c(O)c(O)c2)c1 | -4.58% [at 18.9 µM] | –
26 | CC(=O)NCCO | 1.44% | –
27 | O=Cc1ccccc1[N+](=O)[O-] | 4.63% | –
28 | C=CC(=O)OCCCCCCCC(C)C | – | inactive
29 | C=CC(=O)NC(C)C | 0.251% | –
30 | CCCCNC(N)=O | – | inactive
31 | O=C(O)CCCc1c[nH]c2ccccc12 | -3.32% | –
32 | C=CC(=O)OCC(Br)CBr (stereo not given) | 1.14% | –
33 | CC(C)CCOCc1ccccc1 | 5.12% | –
34 | COc1ccc(Nc2ccccc2)c(C)c1 | – | inactive
35 | CCCCCCCCCCC1CO1 (stereo not given) | 4.56% | –
36 | BrCc1cccc(Oc2ccccc2)c1 | -0.274% | –
37 | NS(=O)(=O)c1cc(C(=O)O)c(NCc2ccco2)cc1Cl | – | inactive
38 | C=Cc1ccc(O)c(OC)c1 | -0.349% | –
39 | CCCSSCCC | 3.57% | –
40 | CC[C@H](C)C(=O)O[C@H]1C[C@H](O)C=C2C=C[C@H](C)[C@H](CC[C@@H](O)C[C@@H](O)CC(=O)O)[C@H]21 | – | 5.45 µM (active)

Row | Compound | activity change, negative = cytotoxicity | Potency
41 | CCCCCc1cccc(=O)o1 | -0.572% | –
42 | CC(C)CCOC(=O)/C=C/c1ccccc1 | 5.08% | –
43 | CC1=NN(c2ccccc2)C(=O)C1 | – | inactive
44 | CCCC(=O)OC | -2.04% | –
45 | CCCCC/C=C\C/C=C\CCCCCCCC(=O)OC | – | inactive
46 | O=S(=O)(O)SSS(=O)(=O)O | -1.94% | –
47 | CC(C)=CCO | – | inactive
48 | CCCCCCCCCCCCCCN(C)C | -15% [at 18.9 µM] | –
49 | COC(=O)c1cc(C(=O)OC)cc(S(=O)(=O)O)c1 | -11.9% | –
50 | CCC(C(=O)NC(N)=O)c1ccccc1 (stereo not given) | 2.82% | –
51 | C[n+]1cc2c3c(ccc2c2ccc4cc5c(cc4c21)OCO5)OCO3 | – | 3.26 µM (active)
52 | CC(C)O.CC(C)O.CCOC(=O)/C=C(\C)O.CCOC(=O)/C=C(\C)O.[Ti] | 5.15% | –
53 | CCCCCCCC/C=C\CCCCCCCC(=O)OC(CO)CO | 8.09% | –
54 | Cc1ccc(O)cn1 | -0.11% | –
55 | C#C[C@]1(O)CC[C@H]2[C@@H]3CCC4=CC(=O)CC[C@@H]4[C@H]3CC[C@@]21CC | – | inactive
56 | Cc1cccc2c1cc1ccc3cccc4ccc2c1c34 | 2.05% | –
57 | NC=O | – | inactive
58 | COc1ccc(-c2coc3cc(O)cc(O)c3c2=O)cc1 | – | inactive
59 | Cc1cc(O)c(C(C)(C)C)cc1Sc1cc(C(C)(C)C)c(O)cc1C | – | 38.5 µM (active)
60 | C[C@H]1[C@H](NC(=O)/C(=N/OC(C)(C)C(=O)O)c2csc(N)n2)C(=O)N1S(=O)(=O)O (stereo in doubt) | -8.38% [at 42.5 µM] | –
